Measurements from PubChem BioAssay (EPA / NIEHS).
Inconclusive results are not listed. Activity calls are given as the source filed them. The calls were made as follows, unless noted: active = hit-call score of the fitted dose curve at least 0.9, where 1 is the maximum; inactive = score below 0.9.

Assays:
[1] = ACEA_ER_80hr: ACEA Biosciences xCELLigence Real-Time Cell Analysis on Estrogen Receptor Agonism for Proliferation (AID 2282667; active = hit-call score of the fitted dose curve at least 0.9, where 1 is the maximum); settings: T47D proliferation, impedance (xCELLigence), 80 h
Procedure, shortened: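 Estrogen-driven proliferation is captured as electrode impedance in T47D cells 80 h after compound addition. Test articles ran at 8 concentrations, 1:4 dilutions from 100 uM final, in two replicate plates.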

[2] = APR_HepG2_CellCycleArrest_24hr: Apredica 24-hour HepG2 Assay for Cell Cycle Arrest (AID 2282905); settings: imaging, actives raise or lower the signal;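 also: cell cycle arrest scored as ratio of 2N to 4N nuclear DNA content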
Procedure, shortened: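 HepG2 cells were exposed to compounds at 0.39–200 uM (ten concentrations, duplicate) in 0.5% v/v DMSO for 24 hr. After formaldehyde fixation and Triton permeabilization, Hoechst 33342-stained nuclei were imaged at 20x; DNA content was quantified, with bidirectional fitting against DMSO.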

[3] = APR_HepG2_NuclearSize_24hr: Apredica 24-hour HepG2 Assay for Nuclear Size (AID 2282907); settings: high-content imaging, actives raise or lower the signal
Procedure, shortened: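 HepG2 human liver cells were exposed for 24 hr to compounds at 0.39–200 uM (ten concentrations, duplicate) in 0.5% v/v DMSO. They were then formaldehyde-fixed, Triton-permeabilized and Hoechst 33342-stained, and nuclear diameter was imaged at 20x. Bidirectional fits were made against DMSO.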

[4] = APR_HepG2_CellLoss_24hr: Apredica 24-hour HepG2 Assay for Cell Loss (AID 2282908); settings: high-content imaging
Procedure, shortened: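 Compounds were tested at 0.39–200 uM in duplicate with 0.5% v/v DMSO final. Cells were then fixed in 3.7% formaldehyde, Hoechst 33342 nuclei were imaged at 20x by HCS, and cell number was fitted bidirectionally against DMSO.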

[5] = APR_HepG2_MicrotubuleCSK_24hr: Apredica 24-hour HepG2 Assay for Microtubule CSK Stabilty (AID 2282909); settings: HepG2 microtubule cytoskeleton imaging, actives raise or lower the signal
Procedure, shortened: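 HepG2 cells exposed 24 h to compounds at 0.39–200 uM (duplicate, 0.5% v/v DMSO final), then fixed, permeabilized and immunostained for alpha-tubulin with Hoechst 33342. Cytoskeleton imaged at 20x; bidirectional fit versus DMSO baseline.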

[6] = APR_HepG2_MitoticArrest_24hr: Apredica 24-hour HepG2 Assay for Mitotic Arrest (AID 2282910); settings: high-content imaging, actives raise or lower the signal
Procedure, shortened: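 Compounds are dosed onto HepG2 cells across ten concentrations up to 200 uM for 24 hr. Cells are then fixed in 3.7% formaldehyde, permeabilised, and labelled for phospho-histone H3 and nuclei; images are scored by cell cycle analysis and fitted bidirectionally relative to DMSO.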

[7] = APR_HepG2_MitoMembPot_24hr: Apredica 24-hour HepG2 Assay for Mitochondrial Membrane Potential (AID 2282911); settings: imaging, actives raise or lower the signal
Procedure, shortened: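 Mitochondrial dye uptake (MitoTracker Red CMXRos, 250 nM, 30 min pre-fixation) in HepG2 after 24 hr compound exposure, 0.39–200 uM; ArrayScan images at 20x, activity fitted in both directions relative to DMSO.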

[8] = APR_HepG2_MitoMass_24hr: Apredica 24-hour HepG2 Assay for Mitochondrial Mass (AID 2282912); settings: high-content imaging, actives raise or lower the signal
Procedure, shortened: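 Human HepG2 liver cells were exposed for 24 hr to compounds at 0.39–200 uM (duplicates, 0.5% v/v DMSO final). They were stained live with 250 nM MitoTracker Red CMXRos for 30 min, fixed in 3.7% formaldehyde, and imaged by HCS fluorescence; signals were fitted bidirectionally against DMSO.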

[9] = APR_HepG2_CellLoss_72hr: Apredica 72-hour HepG2 Assay for Cell Loss (AID 2282915); settings: high-content imaging
Procedure, shortened: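 Cell number comes from Hoechst 33342-labelled nuclei, imaged at 20x after 3.7% formaldehyde fixation. Dosing was 0.39–200 uM, ten concentrations in duplicate, 0.5% DMSO final, for 72 h. Bidirectional fit relative to DMSO baseline.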

[10] = APR_HepG2_P-H2AX_72hr: Apredica 72-hour HepG2 Assay for H2AX Phosphorylation (AID 2282916); settings: imaging, actives raise or lower the signal;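 also: phospho-histone H2A.x immunostain intensity per cell marking DNA damage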
Procedure, shortened: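 HepG2 human liver cells were exposed for 72 hr to compounds at 0.39–200 uM (10 concentrations, duplicate per plate) in 0.5% v/v DMSO. Fixed, permeabilized cells were immunolabeled for phospho-histone H2A.x with Hoechst 33342 and imaged by HCS fluorescence; bidirectional fit versus DMSO.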

[11] = APR_HepG2_P-H2AX_24hr: Apredica 24-hour HepG2 Assay for H2AX Phosphorylation (AID 2282920); settings: high-content imaging, actives raise or lower the signal
Procedure, shortened: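 Human HepG2 liver cells, treated 24 hr with test chemicals (0.39–200 uM, final DMSO 0.5% v/v), are fixed and co-stained for phospho-H2A.x and c-Jun with Hoechst. Imaged intensity is fitted in both directions against DMSO controls.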

[12] = APR_HepG2_StressKinase_72hr: Apredica 72-hour HepG2 Assay for Stress Kinase (AID 2282921); settings: HepG2 stress kinase (phospho-c-Jun) imaging, actives raise or lower the signal
Procedure, shortened: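 Cells were exposed for 72 h to ten concentrations (0.39–200 uM, duplicate) at 0.5% v/v DMSO final, then fixed with 3.7% formaldehyde, permeabilized and immunostained for phospho-c-Jun (Cy3 secondary) with Hoechst nuclear counterstain.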

[13] = APR_HepG2_StressKinase_24hr: Apredica 24-hour HepG2 Assay for Stress Kinase (AID 2282922); settings: HepG2 stress kinase (phospho-c-Jun) imaging, actives raise or lower the signal
Procedure, shortened: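 HepG2, 24 hr dosing, 0.39–200 uM in duplicate, 0.5% DMSO; formaldehyde fix (3.7%), 0.5% Triton X-100; anti-phospho-c-Jun + Cy3 secondary, Hoechst counterstain; ArrayScan imaging; bidirectional curve fit vs DMSO baseline.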

[14] = APR_HepG2_NuclearSize_72hr: Apredica 72-hour HepG2 Assay for Nuclear Size (AID 2282925); settings: high-content imaging, actives raise or lower the signal
Procedure, shortened: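 HepG2; cpd 0.39–200 uM, 10 conc, duplicate; 72 h; DMSO 0.5% v/v; fix 3.7% formaldehyde 30 min RT; Triton permeabilization; Hoechst 2 ug/mL; HCS imaging 20x; nuclear diameter; gain/loss fit vs DMSO.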

[15] = APR_HepG2_p53Act_24hr: Apredica 24-hour HepG2 Assay for p53 Activation (AID 2282913); settings: high-content imaging, actives raise or lower the signal;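 also: p53 protein immunofluorescence averaged per cell in HepG2 with Hoechst nuclei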
Procedure, shortened: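 Following 24 hr dosing of HepG2 at 0.39–200 uM, the cells undergo formaldehyde fixation, Triton permeabilization and multiplexed antibody labeling that includes p53 (Cy5). Signal from the imaging is referenced to DMSO solvent controls.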

[16] = APR_HepG2_p53Act_72hr: Apredica 72-hour HepG2 Assay for p53 Activation (AID 2282923); settings: high-content imaging, actives raise or lower the signal;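 also: average cellular p53 protein immunofluorescence intensity in HepG2 cells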
Procedure, shortened: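 Cells were dosed for 72 hr with compounds at 0.39–200 uM in duplicate (final DMSO 0.5% v/v), then fixed in 3.7% formaldehyde, permeabilized with Triton X-100 and immunostained for p53 (Cy5) with Hoechst 33342 nuclear counterstain.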

[17] = APR_HepG2_MitoticArrest_72hr: Apredica 72-hour HepG2 Assay for Mitotic Arrest (AID 2282918); settings: high-content imaging, actives raise or lower the signal
Procedure, shortened: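 Using high-content imaging of fixed HepG2 cells, phospho-histone H3 signal was measured following a 72 hr incubation with ten-point compound dilutions up to 200 uM. DMSO served as the negative control and baseline for bidirectional curve fitting.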

Q: What does the source list for `COCCOCCO`?
A: outcome [1]: inactive; outcome [2]: inactive; outcome [3]: inactive; outcome [4]: inactive; outcome [5]: inactive; outcome [6]: inactive; outcome [7]: inactive; outcome [8]: inactive; outcome [9]: inactive; outcome [10]: inactive; outcome [11]: inactive; outcome [12]: inactive; outcome [13]: inactive; outcome [14]: inactive

Q: For `CC(C)(C)OOC(C)(C)C`, which outcome [1] is on record?
A: The outcome was “inactive”.

Q: And the outcome [2]?
A: The outcome was “inactive”.

Q: What about the outcome [3] of the same compound?
A: The outcome was “inactive”.

Q: And the outcome [4]?
A: The outcome was “inactive”.

Q: And the outcome [5]?
A: Its outcome is “inactive”.

Q: And the outcome [6]?
A: The outcome was “inactive”.

Q: What about the outcome [7] of the same compound?
A: The outcome was “inactive”.

Q: What about the outcome [8] of the same compound?
A: The outcome was “inactive”.

Q: What about the outcome [15] of the same compound?
A: The outcome was “inactive”.

Q: What about the outcome [9] of the same compound?
A: The outcome was “inactive”.

Q: What about the outcome [10] of the same compound?
A: Its outcome is “inactive”.

Q: What about the outcome [11] of the same compound?
A: The outcome was “inactive”.

Q: What about the outcome [12] of the same compound?
A: Its outcome is “inactive”.

Q: What about the outcome [13] of the same compound?
A: The outcome was “inactive”.

Q: And the outcome [16]?
A: Its outcome is “inactive”.

Q: And the outcome [14]?
A: The outcome was “inactive”.

Q: What does the source list for `CC(C)(C)c1ccc(O)cc1`?
A: AC50 [1]: 10.5 µM (active); outcome [4]: inactive; outcome [6]: inactive; outcome [7]: inactive; outcome [8]: inactive; outcome [15]: inactive; outcome [9]: inactive; outcome [10]: inactive; outcome [17]: inactive; outcome [11]: inactive; outcome [12]: inactive; outcome [13]: inactive; outcome [16]: inactive

Q: With `OCC1CO1` (configuration not stated) as the compound, how does the outcome [1] read?
A: Its outcome is “inactive”.

Q: What about the outcome [2] of the same compound?
A: The outcome was “inactive”.

Q: What about the outcome [3] of the same compound?
A: The outcome was “inactive”.

Q: And the outcome [4]?
A: The outcome was “inactive”.

Q: What about the outcome [5] of the same compound?
A: Its outcome is “inactive”.

Q: What about the outcome [6] of the same compound?
A: The outcome was “inactive”.

Q: And the outcome [7]?
A: Its outcome is “inactive”.

Q: What about the outcome [8] of the same compound?
A: Its outcome is “inactive”.

Q: And the outcome [15]?
A: The outcome was “inactive”.

Q: And the outcome [9]?
A: Its outcome is “inactive”.

Q: What about the outcome [10] of the same compound?
A: Its outcome is “inactive”.

Q: What about the outcome [11] of the same compound?
A: The outcome was “inactive”.

Q: What about the outcome [12] of the same compound?
A: Its outcome is “inactive”.

Q: What about the outcome [13] of the same compound?
A: The outcome was “inactive”.

Q: And the outcome [16]?
A: Its outcome is “inactive”.

Q: And the outcome [14]?
A: Its outcome is “inactive”.

Q: For `CSC(C)(C)C=NO`, which outcome [1] is on record?
A: The outcome was “inactive”.

Q: And the outcome [2]?
A: Its outcome is “inactive”.

Q: And the outcome [3]?
A: Its outcome is “inactive”.

Q: What about the outcome [4] of the same compound?
A: Its outcome is “inactive”.

Q: What about the outcome [5] of the same compound?
A: The outcome was “inactive”.

Q: And the outcome [6]?
A: Its outcome is “inactive”.

Q: And the outcome [7]?
A: Its outcome is “inactive”.

Q: What about the outcome [8] of the same compound?
A: Its outcome is “inactive”.

Q: What about the outcome [9] of the same compound?
A: Its outcome is “inactive”.

Q: And the outcome [10]?
A: Its outcome is “inactive”.

Q: What about the outcome [11] of the same compound?
A: The outcome was “inactive”.

Q: What about the outcome [12] of the same compound?
A: Its outcome is “inactive”.

Q: What about the outcome [13] of the same compound?
A: Its outcome is “inactive”.

Q: And the outcome [14]?
A: Its outcome is “inactive”.

Q: With `CCNc1nc(Cl)nc(NC(C)(C)C)n1` as the compound, how does the AC50 [1] read?
A: Its AC50 is 28 µM (active).

Q: What about the outcome [2] of the same compound?
A: Its outcome is “inactive”.

Q: And the outcome [3]?
A: Its outcome is “inactive”.

Q: And the outcome [4]?
A: The outcome was “inactive”.

Q: And the outcome [5]?
A: The outcome was “inactive”.

Q: And the outcome [6]?
A: Its outcome is “inactive”.

Q: What about the outcome [7] of the same compound?
A: The outcome was “inactive”.

Q: What about the outcome [8] of the same compound?
A: The outcome was “inactive”.

Q: What about the outcome [9] of the same compound?
A: Its outcome is “inactive”.

Q: What about the outcome [10] of the same compound?
A: Its outcome is “inactive”.

Q: What about the outcome [11] of the same compound?
A: The outcome was “inactive”.

Q: What about the outcome [12] of the same compound?
A: The outcome was “inactive”.

Q: What about the outcome [13] of the same compound?
A: The outcome was “inactive”.

Q: What about the outcome [14] of the same compound?
A: Its outcome is “inactive”.
